# This excerpt belongs to a sample that is enriched for hits.
# CHX counter: affects cycloheximide protein synthesis inhibition readout, counter-screen | cell reporter, cycloheximide protein synthesis inhibition counterscreen | max response, % | hit rate 12% among 300,000; in the data active = max response mostly above about 13%, no sharp cut-off; inactive = mostly below about 14%; also: read at 38.3 µM for the half of the compounds with a filed dose
# TbPYK inhibitor: blocks Trypanosoma brucei pyruvate kinase. hit rate 0.12% among 410,000. TbPYK enzyme, Kinase-Glo Plus ATP luminescence, 45 min. Q57TT1. Potency, µM (doses to about 76.8 µM), actives largely listed as inhibitors; also: nearly all actives have a fitted effect of over 50% in size
#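 T. brucei PYK with substrate was exposed to pin-transferred compounds across a concentration series, then started with 130 uM ADP (final). After 45 min at room temperature, Kinase-Glo Plus luminescence was read, normalized and curve-fitted.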
# Giardia FBPA inh-1: blocks Giardia fructose-bisphosphate aldolase activity; A8B2U2; purified Giardia FBPA; Potency, µM (top dose mostly 59.6 µM), hits mostly inhibitors; hit rate 0.71% among 290,000; also: nearly all actives have a fitted effect of over 55% in size
#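 40 nM FBPA preincubated 10 min at RT with compound (up to 57.5 uM final), then substrate plus GAPDH/TPI/NAD/arsenate coupling and diaphorase/resazurin added. Fluorescence read after 20 min at RT, 525/598 nm.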
# LmPK inhibitor: inhibitors of Leishmania mexicana pyruvate kinase | purified LmPK, Kinase-Glo ATP luminescence, 1 h | Q27686 | hit rate 0.37% among 290,000 | AID 1721 | Potency, µM (titrated, usually from 57.5 µM), hits mostly inhibitors
#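 Purified LmPK (0.1 nM) with 0.5 mM PEP and 0.1 mM ADP in imidazole buffer pH 7.2 with MgCl2/KCl, 1 h at room temperature. ATP formed was read by luciferase luminescence and normalized to no-enzyme and uninhibited controls.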
# RE007 growth inh: less growth of the S. pombe RE007 Vpr strain; Potency, µM (top dose mostly 92.2 µM), usual class: inhibitors; S. pombe RE007 Vpr strain, BacTiter-Glo ATP luminescence, 24 h; hit rate 0.21% among 360,000; active = well fitted falling curve with a large enough effect; inconclusive = small, poorly fitted or top-dose-only effect; inactive = no such curve, though single readings can be large or run the other way; also: nearly all actives have a fitted effect of over 50% in size
#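 Fission yeast strain RE007, carrying one chromosomally integrated HIV-1 vpr copy, was seeded at OD 0.01 in PMG+AL medium with 23 nL pinned compound. After 24 h at 30 °C and 99% humidity, viability was read by BacTiter-Glo luminescence.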
# Shiga inhibitor: blocks Shiga toxin action in Vero cells | inhibition, % at 38.7 µM | hit rate 9.2% among 290,000 | Vero cells, Shiga toxin protein synthesis inhibition reporter; in the data active = inhibition mostly above about 28%, no sharp cut-off; inactive = mostly below about 43%
# Giardia growth: blocks growth of Giardia lamblia trophozoites | Giardia lamblia trophozoite growth inhibition | hit rate 5% among 1,500 | Potency, µM (doses to about 57.5 µM), most hits filed as inhibitors | shares compounds with Giardia FBPA inh-1 | AID 2785;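 also: trophozoites exposed to compound for 48 h at 37 °C; nearly all actives have a fitted effect of over 70% in size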
# Mammalian tox: counter-screen for Giardia aldolase inhibitors: mammalian cell toxicity. shares compounds with Giardia FBPA inh-1. Potency, µM (titrated, usually from 57.5 µM), most hits filed as inhibitors. mammalian cell viability counter-screen, qHTS. AID 2786. hit rate 4% among 1,500;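 also: Chinese hamster ovary cells used as mammalian cytotoxicity surrogate; viability measured as cellular ATP by luminescence; compound exposure lasted 48 h before reading; nearly all actives have a fitted effect of over 60% in size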
# Giardia FBPA inh-2: confirmation of Giardia fructose-bisphosphate aldolase inhibitors | shares compounds with Giardia FBPA inh-1 | purified Giardia aldolase enzyme activity, qHTS | Potency, µM (top dose mostly 57.5 µM), hits mostly inhibitors | hit rate 5% among 1,500 | AID 2787; also: nearly all actives have a fitted effect of over 45% in size
# Rabbit aldolase: selectivity test for Giardia aldolase inhibitors: rabbit aldolase. Rabbit muscle FBPA enzyme inhibition, selectivity counter-screen. Potency, µM (series often up to 57.5 µM), hits mostly inhibitors. AID 2794. hit rate 4% among 1,500. shares compounds with Giardia FBPA inh-1; also: nearly all actives have a fitted effect of over 60% in size
# Target sequence (P00883 whole entry, looked up): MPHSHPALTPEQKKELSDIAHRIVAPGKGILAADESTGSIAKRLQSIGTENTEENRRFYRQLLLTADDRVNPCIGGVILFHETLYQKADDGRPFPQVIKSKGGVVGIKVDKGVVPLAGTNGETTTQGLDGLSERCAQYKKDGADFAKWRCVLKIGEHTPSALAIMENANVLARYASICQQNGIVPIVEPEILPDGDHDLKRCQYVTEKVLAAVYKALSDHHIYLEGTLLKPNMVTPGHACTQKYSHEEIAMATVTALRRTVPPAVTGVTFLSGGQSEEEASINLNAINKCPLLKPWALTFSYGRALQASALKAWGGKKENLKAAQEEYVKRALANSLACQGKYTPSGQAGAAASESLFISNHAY
# GAPDH counter: counter-screen for Giardia aldolase inhibitors: GAPDH coupling enzyme. GAPDH coupling enzyme counterscreen, biochemical, qHTS. shares compounds with Giardia FBPA inh-1. Potency, µM (series often up to 57.5 µM), most hits filed as inhibitors. AID 2795. hit rate 6% among 1,500; also: nearly all actives have a fitted effect of over 55% in size
# Hits are given with their value; - = inactive; ? = inconclusive; . = not tested or not shown; ! = a repeat was not active; [ ] = another dose, or the depositor's remark. Unless noted, calls follow the shape of the dose curve; as a rule, active = well fitted curve in the direction sought with a large enough effect; inconclusive = small, poorly fitted or top-dose-only effect, or another doubt; inactive = no such curve, though single readings can be large; an effect the other way counts as inactive or inconclusive.
SMILES,CHX counter,TbPYK inhibitor,Giardia FBPA inh-1,LmPK inhibitor,RE007 growth inh,Shiga inhibitor,Giardia growth,Mammalian tox,Giardia FBPA inh-2,Rabbit aldolase,GAPDH counter
CC1CCCCN1CCCNC(=O)Cn1ncc2c3ccccc3n(Cc3ccccc3)c2c1=O (stereo not given),.,-,.,.,.,.,.,.,.,.,.
CN(Cc1ccccc1)C(=S)NC(=O)c1ccc(-c2ccccc2)cc1,-,-,-,-,-,-,.,.,.,.,.
CC(C)c1nn2c(=O)cc(COC(=O)c3ccc(NC(=O)CCc4ccccc4)cc3)nc2s1,.,-,.,.,.,.,.,.,.,.,.
CCC/C=C(\CCC)C(NS(=O)(=O)c1ccc(Cl)cc1)c1ccccc1 (stereo not given),.,.,-,.,.,.,.,.,.,.,.
O=C(CCN1CCCCC1)Nn1c(=S)[nH]c2ccccc2c1=O,-,-,22µM,-,-,-,?,-,-,-,-
Cc1ccc(C(=O)n2nc(C)c(S(=O)(=O)N3CCCCCC3)c2C)cc1C,.,-,.,.,.,.,.,.,.,.,.
O=C(Nc1nc(-c2ccccn2)cs1)c1cccc(-n2cnnn2)c1,-,-,5µM,-,-,-,?,32µM,-,-,-
CCCCOC(=O)c1ccc(NC(=O)c2ccc3c(c2)CCN3S(C)(=O)=O)cc1,.,-,.,.,.,.,.,.,.,.,.
CC(=O)N1CCCc2cc(S(=O)(=O)N3CCC(C(=O)NCc4cccc(C)c4)CC3)ccc21,.,-,.,.,.,.,.,.,.,.,.
COC(=O)c1c(NC(=O)C(C)(C)C)sc2c1CCN(Cc1ccccc1)C2,-,-,11µM,-,-,-,-,-,-,-,-
COc1ccccc1CNC(=O)Cc1csc2nc(-c3ccc(F)cc3)cn12,.,-,.,.,.,.,.,.,.,.,.
C/C(CS(=O)(=O)c1ccc(Cl)cc1)=N/NC(N)=S,-,-,16µM,-,-,-,-[10.4 µM],-,-,-,-
C=CCC(C)(O)C(=O)OCC (stereo not given),.,.,-,.,.,.,.,.,.,.,.
Cn1ncnc2c(=O)n(C)c(=O)nc1-2,-,-,0.5µM,-,-,-,13µM,8.9µM,3.2µM,4.5µM,2.5µM
CN(Cc1ccccc1)C(=S)NC(=O)c1cccs1,-,?,13µM,-,?,-,?,-,-,-,-
COc1ccc(NC(=S)N(CCC(C)C)C2CCN(C(C)C)CC2)cc1Cl,-,-,?,-,-,-,.,.,.,.,.
CCOC(=O)c1c(NC(=O)CC)sc2c1CCN(Cc1ccccc1)C2,-,-,11µM,-,-,-,?,-,-,-,-
CC(/C=N/n1c(-c2ccc(Cl)cc2)n[nH]c1=S)=C\c1ccco1,-,?,-,-,.,-,.,.,.,.,.
CC(C)N(CC#CCC(O)(c1ccccc1)C1CCCC1)CCO (stereo not given),-,-,10µM,-,-,-,-,-,-,-,-
CCC(C)N(C)C1CCN(C(=S)Nc2cccc(SC)c2)CC1 (stereo not given),-,-,10µM,-,-,-,-,-,-,-,-
NC(=O)c1c(NC(=O)Cc2ccccc2)sc2c1CCN(Cc1ccccc1)C2,-,-,13µM,-,-,-,?,-,-,-,-
O=C(Nc1cccc(C(=O)Nc2ccc(F)cc2F)c1)c1ccccc1,-,-,-,-,-,-,.,.,.,.,.
O=C(Nn1c(=S)[nH]c2ccccc2c1=O)c1ccncc1,-,-,16µM,-,-,-,-,-,-,-,-
COc1ccccc1OCC#CCN1CCOCC1,-,-,11µM,-,-,-,-[10.4 µM],-,-,-,-
COc1cccc(/C=N/n2c(-c3cc(C)[nH]n3)n[nH]c2=S)c1O,-,?,5.6µM,-,-,-,?,-,-,?,-

# Compound activity as filed in PubChem.
